Bioassay records as filed in PubChem.
Compounds with a hit are over-represented: about 0.44% of the library has one in this group of screens.
RmlC RmlD mix: inhibitors of RmlC and RmlD coupled enzymes. RmlC/RmlD coupled enzyme inhibition, 384-well mixture HTS. inhibition, % at 5.5 µM. 0.39% of 110,000 active. AID 1532; in the data active = inhibition above about 30%, passing the limit was not always enough
YopH PTP inh: YopH (Yersinia) phosphatase inhibition; fluorescence Ex485/Em525; 0.16% of 140,000 active; inhibition, % (test concentration not listed); in the data active = inhibition above about 50%
RmlCD artifact: shows fluorescent artifact in RmlC/RmlD assay, dose-response counter-screen | shares compounds with RmlC RmlD mix | RmlC/RmlD assay fluorescence artifact counter-screen | calls only | 96% of 360 active; call rule not given here;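 note: compound alone with no enzyme and no substrates present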
Active calls of the source: *; i = inactive; x = no result shown; + = active, no number.

SMILES	RmlC RmlD mix	YopH PTP inh	RmlCD artifact
Cc1coc(NC(=O)CSc2nc(-c3ccc(Cl)cc3)cc(C(F)(F)F)c2C#N)n1	4.2	-4.0	x
O=C(Nc1ccccc1N1CCOCC1)c1cc(-c2ccco2)nc2ccccc12	x	-5.5	x
CC1CC(C)CN(C(=O)c2ccccc2Nc2ccc(SC(F)F)cc2)C1 (stereo not given)	-5.1	-26.8	x
CCCCn1c(=O)[nH]c(=O)c2c1nc(-c1ccc(C#N)cc1)n2C1CCCC1	x	-33.5	x
Brc1ccc(-c2cn3cccnc3n2)cc1	45.3*	-19.8	+
C=CCNC(=O)NC(=O)COC(=O)/C(C#N)=C/c1cc(C)n(CCC(C)C)c1C	30.0*	-30.7	+
O=C1OCC2OC(O)C(O)C(O)C2OC(=O)c2cc(O)c(O)c(O)c2-c2c(O)c(O)c3oc(=O)c4c(c(O)c(O)c5oc(=O)c2c3c54)-c2c1cc(O)c(O)c2O (stereo not given)	35.1*	x	+
O=C(NCC1CCCO1)c1coc2nc3ccccc3nc12 (stereo not given)	29.0	-24.0	x
NS(=O)(=O)c1ccc(N2N=C(c3ccccc3)CC2c2ccc(F)cc2)cc1 (stereo not given)	148.9*	-19.9	+
COc1ccc(/C=N/NC(=O)Cc2cc(OC)c(OC)cc2[N+](=O)[O-])cc1	x	-17.4	x
O=C(NNC(=O)c1cc(-c2ccco2)nc2ccccc12)c1ccccc1	x	x	+
C[C@H](c1ccccc1)n1nnc(COCc2ccccc2)c1C#CCOCc1ccccc1	7.1	x	x
CC1=CC(C)C2COC(c3ccc[n+](C)c3)C1C2C (stereo not given)	x	-22.6	x
COC(CNC(=O)c1coc2nc3ccccc3nc12)OC	x	x	i
COc1cccc(NC(=S)N2CCC(N(C)CC3CCCO3)CC2)c1 (stereo not given)	x	-21.2	x
COc1ccc2cc3cc(C(=O)Nc4cc(OC)c(OC)c(OC)c4)oc3nc2c1	12.6	-11.7	x
OCC[C@@H]1C[C@@H](O)[C@H](O)[C@@]2(CCCCO2)O1	-28.9	x	x
COC(=O)C1=CNC=C(C(=O)OC)C1c1ccc(Cl)cc1	-24.1	15.8	x
COCCn1c(-c2ccc(-c3ccccc3Cl)o2)nc2c1c(=O)[nH]c(=O)n2CC(C)C	143.8*	-31.8	+
Cc1ccc(-c2nc3ncccc3o2)cc1NC(=O)COc1ccccc1	-12.1	-29.2	x
COC(=O)c1sc2cnccc2c1N	34.2*	-34.5	+
Cc1ccccc1-c1c(C)oc2cc(O)ccc2c1=O	38.1*	-35.8	+
Cc1ccccc1OCc1nnc(SCC(=O)Nc2ccc(N3CCOCC3)c(Cl)c2)n1C	-12.5	-23.1	x
CC(=O)SCC(Cc1ccccc1)C(=O)NCC(=O)OCc1ccccc1 (stereo not given)	-23.1	x	x
Cc1cc(OC(=O)c2ccco2)c2c3c(c(=O)oc2c1)CCC3	-128.7	-11.0	x
SMILES	RmlC RmlD mix	YopH PTP inh	RmlCD artifact
CCOCC(=O)Nc1cc(-c2cn3cccnc3n2)ccc1C	107.3*	-40.2	+
O=C(Nc1ccc(Nc2ccccc2)cc1)C(Cl)(Cl)Cl	x	-23.4	x
CC(=O)c1c(C)[nH]c(C(=O)OC(C)C(=O)Nc2cc(S(=O)(=O)N3CCCCC3)ccc2Cl)c1C (stereo not given)	x	-19.2	x
COc1ccc(C2CC(c3ccccc3)=NN2c2ccc(/C=N/NC(=O)c3ccncc3)cc2)cc1 (stereo not given)	7.8	-8.3	x
CCN(CC)Cc1c(O)ccc2c(-c3ccccc3)cc(=O)oc12	-8.4	-32.2	x
Cc1ccc(C(=O)C2(C)C3c4cc(Br)ccc4OC(=O)C32C(=O)c2ccco2)cc1 (stereo not given)	x	4.4	x
CN(C(=O)Nc1ccc(Cl)cc1Cl)[C@H]1c2cc(Br)ccc2OC[C@H]1CO	-10.6	-31.4	x
O=c1c(-c2ccc3c(c2)OCCO3)coc2c(CN3CCOCC3)c(O)ccc12	13.1	-34.7	x
Cc1cc2cc(CN(Cc3ccc4c(c3)OCO4)C(=O)c3ccco3)c(=O)[nH]c2cc1C	12.3	-9.3	x
CCOC(=O)N1CCN(C(=O)c2ccc3nc4ccc(Cl)cc4c(=O)n3c2)CC1	48.2*	-21.0	+
CC(O)C(NS(=O)(=O)c1ccc(Cl)cc1)C(=O)OCC(=O)N1CCN(c2ccccc2)CC1 (stereo not given)	x	5.3	x
Cc1cc(/C=C(\C#N)C(=O)OCC(=O)NC(=O)NC(C)(C)C)c(C)n1CCC(C)C	2.4	4.7	x
C=CCON1C(=O)c2ccccc2C1=O	-9.8	-20.9	x
Cc1ccc2nc3c(cc(C(=O)NCC4CCCO4)c(=N)n3CCCOC(C)C)c(=O)n2c1 (stereo not given)	126.0*	-39.1	+
CN(C)S(=O)(=O)c1ccc(-c2cn3ccccc3n2)cc1	40.4*	-26.7	+
COC(=O)Cc1c(C)c2ccc(OCc3nn[nH]n3)cc2oc1=O	30.8	8.3	x
Cc1cccc(S(=O)(=O)Nc2nc3ccccc3nc2NCc2ccc3c(c2)OCO3)c1	x	-28.7	x
O=c1oc2cc(O)ccc2c2c1CCCC2	126.3*	-17.3	+
O=C(CN(c1ccccn1)S(=O)(=O)c1ccccc1)N/N=C/c1cccc([N+](=O)[O-])c1	x	-37.6	x
CC(C)Cn1c(-c2ccc(C#N)cc2)nc2c1c(=O)[nH]c(=O)n2CC(C)C	31.9*	-16.5	+
CCC1(C)Cc2c(sc3nnn(Cc4ccccc4Cl)c(=O)c23)CO1 (stereo not given)	-3.7	-11.1	x
COc1cccc(/C=N/NC(=O)c2nc(-c3ccccc3)cc(-c3ccccc3)n2)c1O	x	-14.5	x
COCC(=O)Nc1ccc(-c2cn3cccnc3n2)cc1	95.7*	-49.6	+
CNC(=O)COC(=O)c1cc(-c2ccco2)nc2ccccc12	x	x	+
COc1ccc(-c2cn3cccnc3n2)cc1NC(=O)c1cccs1	x	-30.7	x
SMILES	RmlC RmlD mix	YopH PTP inh	RmlCD artifact
CC(C)OCCCn1c(=N)c(C(N)=S)cc2c(=O)n3ccccc3nc21	34.8	-21.8	x
COC(=O)Cc1c(C)c2ccc(OCC(=O)N(C)C)cc2oc1=O	30.6*	-25.9	+
Cc1cc(C)cc(CC(Cc2nc3ccccc3[nH]2)c2nc3ccccc3[nH]2)c1 (stereo not given)	1.2	-26.4	x
Cc1ccc2nc(NC(=O)c3cccc(-c4cc5ccccc5oc4=O)c3)sc2c1	41.1*	-11.0	+
CCOCC(=O)Nc1c(C(=O)Nc2ccccc2OC)oc2ccccc12	-19.3	-45.5	x
COc1ccc(-c2cn3cccnc3n2)cc1F	x	7.3	x
CC(C)CC(=O)N1CCN(S(=O)(=O)c2ccc3ccccc3c2)CC1	-10.7	-27.9	x
CCCOc1ccc2c(CC)cc(=O)oc2c1C	x	-34.6	x
O=C1c2ccccc2C(=O)N1/N=C/c1ccc(O)c(O)c1	x	-21.3	x
CCOC(=O)N1CCN(C(=O)c2ccc3nc4ccsc4c(=O)n3c2)CC1	x	-16.3	x
CCCCn1c(=O)[nH]c(=O)c2c1nc(-c1ccc(-c3ccccc3Br)o1)n2CCOC	-81.7	-23.1	x
CCc1cc2c(=O)c(Oc3ccccc3F)c(C)oc2c(CN(C)C)c1O	72.5*	5.1	+
Cc1c(Cc2ccccc2)c(=O)oc2c(CN(C)C)c(O)c(Cl)cc12	144.7*	-17.5	+
COC(=O)c1cc(Br)c(=O)n(Cc2ccc(OC)c(OC)c2)c1	-8.9	-38.2	x
CCOCCCn1c(C)nc2c(c1=O)c1nc3ccccc3nc1n2CCC1=CCCCC1	x	-10.7	x
Nc1nc(N)c2nc(-c3ccccc3)c(N)nc2n1	119.1*	-24.6	+
CC(C)(C)C(=O)Nc1cc(NC(=O)C(C)(C)C)cc(C(=O)Nc2cc(C(=O)O)cc(C(=O)O)c2)c1	x	-5.9	x
COc1ccc(Nc2nnc(SCc3cc([N+](=O)[O-])cc4c3OCOC4)s2)cc1	9.0	-17.2	x
Cn1c(C(=O)N2CCc3ccccc3C2)cc2c(=O)n3ccccc3nc21	102.9*	-22.3	+
O=C(Oc1ccc2c3c(c(=O)oc2c1)CCCC3)c1ccco1	110.2*	-25.3	+
COc1ccccc1NC(=O)C1=C(C)NC2=C(C(=O)CC(c3ccc(OC)c(OC)c3)C2)C1c1coc2ccccc2c1=O (stereo not given)	x	-21.6	x
